From PubChem BioAssay (Tox21)
Several values for one entry are separate records, joined by “and”; a condition that tells them apart may be missing. Identical values can stand only once. Inconclusive results are not listed. A number with no mark means an inactive call. Activity calls are given as the source filed them. Calls follow the shape of the dose curve; as a rule, active = well fitted activation curve with a large enough effect in the repeat runs; inconclusive = weak or mixed curves; inactive = flat fitted curve, though single readings scatter.

Assay: A CellTox Green Cytotoxicity Assay to monitor cytotoxicity in HepG2 cells - 40 hour (AID 1224879); also: nearly all actives have a fitted effect of over 40% in size
Conditions: CellTox Green fluorescence; series mostly up to 76.8 µM; cytotoxicity increase: at the top concentration
Summary of the method: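 Nonlytic assay: viable cells exclude the dye, so fluorescence scales with cell death. HepG2 at 600 cells/well, compounds added after 5 h, signal read across 40 h.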
% is scaled to controls: 0 for no effect and ±100 for the full control effect; potency is read from the fitted curve at half-maximal effect.

| SMILES | cytotoxicity increase | Potency |
| --- | --- | --- |
| Cc1ccc(-c2c(Cl)nc(C#N)n2S(=O)(=O)N(C)C)cc1 | 17.4% |  |
| CCCN(CC1CC1)c1c([N+](=O)[O-])cc(C(F)(F)F)cc1[N+](=O)[O-] | -1.56% |  |
| COc1cc(CC(C)N)cc2c1OCO2 (stereo not drawn) | 1.24% |  |
| CCCN(CCCl)c1c([N+](=O)[O-])cc(C(F)(F)F)cc1[N+](=O)[O-] | -9.94% |  |
| CCOP(=S)(OCC)SCn1nnc2ccccc2c1=O | -13.5% |  |
| CN1C(=O)C(O)N=C(c2ccccc2)c2cc(Cl)ccc21 (stereo not drawn) | 1.23% |  |
| CCN(C)N=O | 3.4% |  |
| C(=NC1CCCCC1)=NC1CCCCC1 |  | 9.84 µM (active) and 11 µM (active) |
| CC(C)O.CC(C)O.OCCN(CCO)CCO.OCCN(CCO)CCO.[Ti] | -20.9% |  |
| O=Cc1ccc2c(c1)OCO2 | 0.17% |  |
| CCOC(=O)CBr | 1.89% |  |
| Cc1ccccc1C(=O)Nc1cccc(OC(C)C)c1 | 6.02% |  |
| IC(I)=C(I)I |  | 12.3 µM (active) |
| Nc1ccc([N+](=O)[O-])cc1[N+](=O)[O-] | -0.872% |  |
| O=C(O)C(F)(F)C(F)(F)C(F)(F)C(F)(F)C(F)(F)C(F)(F)C(F)(F)C(F)(F)C(F)(F)F | 2.73% |  |
| COC(=O)C(Br)CBr (stereo not drawn) | 3.01% |  |
| Clc1ccc(C2(Cn3cncn3)CC(Br)CO2)c(Cl)c1 (stereo not drawn) |  | 38.7 µM (active) |
| O=[N+]([O-])c1ccccc1CCl | 3.3% |  |
| C=CC(=O)OCCCCO | -1.96% |  |
| CCOP(=O)(OCC)O/C(=C/Cl)c1ccc(Cl)cc1Cl | 16.2% |  |
| II |  | 38.9 µM (active) |
| CCOP(=O)(OCC)Oc1ccc([N+](=O)[O-])cc1 |  | inactive |
| C=CC(=O)OCC(C)O (stereo not drawn) | -0.299% |  |
